The list is not random: actives were taken first. Their share in the collection is about 21%.
NS1 inh = influenza NS1 inhibition. Potency, µM (series often up to 46.1 µM), for the others: at the top dose activity, positive = more growth. 270,000 compounds, 0.4% hits. AID 2326; note: potency is the fitted concentration of half-maximal effect; actives are rising curves; nearly all actives have a fitted effect of over 50% in size
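Growth recovery, yeast-based: influenza A NS1 expressed in S. cerevisiae causes slow growth, and suppressors are detected by OD600. The parent strain without NS1 is used as positive control.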
Pf growth 96h = inhibits malaria parasite growth, 96 h. 320,000 compounds, 6.9% hits. AID 504834. P. falciparum luciferase reporter growth, 96 h. Potency, µM (titrated, usually from 28.7 µM), for the others: at the highest dose activity change, negative = inhibition, actives largely listed as inhibitors; active = well fitted inhibition curve with a large enough effect; inconclusive = small, poorly fitted or top-dose-only effect, or another doubt; inactive = no such curve, though single readings can be large or run the other way; note: potency is the fitted concentration of half-maximal effect; % is set by controls: 0 for no effect and ±100 for the full control effect
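Two-generation exposure (96 h) targets delayed-death phenotype. Reporter parasites carrying integrated firefly luciferase, in red cells at 2% hematocrit and 0.05% parasitemia final, kept at 37 C, 5% CO2; luminescence loss indicates inhibition.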
Shiga toxin inh = inhibitors of Shiga toxin in Vero cells | Vero cells, Shiga toxin protein synthesis inhibition reporter | 290,000 compounds, 9.2% hits | AID 2315 | inhibition, % at 38.7 µM; in the data active = inhibition mostly above about 28%, no sharp cut-off; inactive = mostly below about 43%; note: 0% is about no effect
Pf growth 48h = inhibits P. falciparum growth in the first generation, 48 h. 310,000 compounds, 5.9% hits. P. falciparum luciferase growth in erythrocytes, 48 h. Potency, µM (titrated, usually from 28.7 µM), for the others: top-dose activity change, negative = inhibition, usual class: inhibitors. AID 504832; active = well fitted inhibition curve with a large enough effect; inconclusive = small, poorly fitted or top-dose-only effect, or another doubt; inactive = no such curve, though single readings can be large or run the other way; note: potency is the fitted concentration of half-maximal effect; % is set by controls: 0 for no effect and ±100 for the full control effect
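Erythrocytes infected with P. falciparum carrying an integrated firefly luciferase reporter (2% hematocrit, 0.1% parasitemia final) were exposed to compounds in RPMI 1640 with 0.5% Albumax at 37 C, 5% CO2. Growth inhibition was scored as reduced luminescence.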
CHX counter = counter-screen hit for Shiga toxin inhibitors, cycloheximide; cell reporter, cycloheximide protein synthesis inhibition counterscreen; max response, %; 300,000 compounds, 12% hits; in the data active = max response mostly above about 13%, no sharp cut-off; inactive = mostly below about 14%; note: read at 38.3 µM for the half of the compounds with a filed dose; 0% is about no effect
SARS PLP yeast = SARS-CoV PLP inhibition in yeast; S. cerevisiae expressing SARS-CoV PLpro, growth rescue; Potency, µM (titrated, usually from 32.9 µM), without a hit: at the highest dose activity, positive = growth rescue, hits mostly activators; AID 485353; 330,000 compounds, 0.19% hits; note: potency is the fitted concentration of half-maximal effect; 0% is about no effect; nearly all actives have a fitted effect of over 55% in size
* = called active by the depositor; i = inactive; ? = inconclusive; . = no result shown; + = active, no number; [ ] = another dose, or the depositor's remark. Unless noted, calls come from the whole dose curve.

SMILES	NS1 inh	Pf growth 96h	Shiga toxin inh	Pf growth 48h	CHX counter	SARS PLP yeast
CC(C)(C)NC(=O)C(=O)NNC(=O)COc1ccc(Br)cc1	2.8%	19.6%	1.7	6.3%	1.4	2.8%
COc1cccc(NC(=O)C2CCCO2)c1 (stereo not given)	7.3%	-19.0%	.	26.4%	-1.2	-4.9%
COc1cc2c(cc1NC(=O)COC(=O)C(CCSC)NC(=O)c1ccccc1Cl)oc1ccccc12 (stereo not given)	-2.0%	81.5%	+	36.4%	14.6	13.5%
N#Cc1ccc(NC(=O)COC(=O)CCNS(=O)(=O)c2ccccc2)cc1	6.0%	42.0%	11.9	18.9%	45.1*	-1.4%
Cc1cc(C)c(NC(=O)COC(=O)C2CCCCC2)c(C)c1	.	-24.7%	.	?	.	-0.8%
O=C(CCCOc1ccccc1)N1CCN(S(=O)(=O)c2cccs2)CC1	5.0%	-22.9%	41.9	.	8.2	-15.8%
O=C(Nc1ccc2c(c1)OCO2)N1CCN(S(=O)(=O)c2ccc(Cl)cc2)CC1	-39.3%	.	-13.0	56.4%	-2.9	-2.2%
COc1cc(C(=O)NCCC(=O)N2CCC3(CC2)NCCc2[nH]cnc23)cc(OC)c1OC	-9.0%	4.2%	-4.3	-6.1%	-1.7	27.5%
O=C(NCCc1ccccc1)c1n[nH]c2ccccc12	-30.1%	63.4%	144.6*	462.1%	51.0*	-1.8%
C/C(=N\NC(=O)c1ccncc1)C12CC3CC(CC(C3)C1)C2	9.4%	0.9%	11.0	-13.7%	10.5	-1.8%
OC1COC(OCc2ccccc2)C(O)C1O (stereo not given)	3.6%	?	-13.9	-1.7%	-1.5	0.7%
COc1ccc2[nH]c(-c3ccccc3)cc2c1	0.4%	-43.4%	88.1*	-14.5%	74.4*	-2.9%
CC(C)(C)c1ccc(Cn2nnc3c(=O)[nH]c(C4CCCN(C(=O)Cc5cccs5)C4)nc32)cc1 (stereo not given)	?	5.22µM*	41.5	?	-3.3	3.5%
COC(=O)c1cc(S(=O)(=O)NCc2ccc(S(N)(=O)=O)cc2)oc1C	7.2%	5.4%	19.8	1.9%	-1.1	0.4%
CN(C)S(=O)(=O)c1ccc(C(=O)OCc2nnc(-c3ccccc3)o2)cc1	-3.1%	28.6%	26.0	-24.3%	9.8	0.1%
CN(CC(=O)NC1CC1)S(=O)(=O)c1cc(Cl)ccc1Cl	-1.1%	5.22µM*	3.7	4.15µM*	1.1	-0.4%
O=C1c2ccccc2C(=O)N1c1cccc(-c2nc3ccccc3o2)c1	-9.1%	.	3.0	12.9%	0.5	-3.6%
O=C(OCc1ccc(Cl)cc1)c1cccnc1Cl	-7.2%	-2.1%	55.1	16.7%	17.7*	-2.1%
COC(=O)C1CN(C(=O)COc2ccc(C)c(C)c2)c2ccccc2O1 (stereo not given)	-2.4%	19.0%	2.0	1.5%	0.9	-4.4%
Cc1ccc(S(=O)(=O)N2CC(C(=O)O)Oc3ccccc32)cc1 (stereo not given)	-0.9%	-11.0%	9.7	.	-1.0	2.0%
O=Cc1cn(Cc2ccc(F)cc2)c2ccccc12	0.9%	-24.7%	-9.2	29.7%	-5.2	-0.5%
COc1ccc2nc(-c3ccccc3)[nH]c2c1	-44.3%	11.7µM*	73.1*	52.6%	56.7*	-24.4%
CCOc1ccccc1CNC(c1ccccc1)c1ccccc1	-21.0%	?	.	73.3%	-0.2	0.5%
Cc1c(C)c(C)c(C(=O)C2CCN(c3ccc([N+](=O)[O-])cn3)CC2)c(C)c1C	1.6%	?	-3.6	?	-1.2	0.0%
N#C/C(=C\c1c(F)cccc1Cl)C(=O)NC1CC1	6.4%	13.1µM*	-11.8	-15.6%	10.3	0.8%
SMILES	NS1 inh	Pf growth 96h	Shiga toxin inh	Pf growth 48h	CHX counter	SARS PLP yeast
O=Cc1c(N2CCN(c3ccccc3)CC2)nc2ccccn2c1=O	-7.3%	?	54.1*	12.8%	31.3*	-0.6%
CC(=O)c1c(C)nc(-c2ccc(Cl)cc2)nc1N	.	45.4%	96.0*	316.3%	43.9*	0.2%
COC(=O)C1=CN(Cc2ccc(F)cc2)C=C(C(=O)OC)C1c1cc(OC)c(OC)c(OC)c1	-2.6%	-27.5%	-4.0	1.31µM*	-2.6	2.0%
O=C(N/N=C\c1cc([N+](=O)[O-])ccc1N1CCCC1)c1ccccn1	2.7%	-17.9%	48.5*	?	21.6*	-1.2%
C=CCn1c(C)cc(C(=O)CSc2ccc(NC(C)=O)cc2)c1C	-12.8%	i	114.2*	47.5%	43.3*	0.0%
Cc1ccc2c(c1)CCCN2CC(=O)Nc1cccc(S(=O)(=O)N2CCCC2)c1	.	?	.	?	.	2.4%
O=C(CN(CC1CCCO1)C(=O)CNS(=O)(=O)c1ccc(F)cc1)NC1CCCC1 (stereo not given)	1.5%	?	-7.4	32.1%	-3.6	-3.3%
O=C(Nc1cccc(F)c1)NC1(C(=O)N2CCOCC2)CCCCC1	.	?	-11.1	-0.8%	3.6	0.1%
CCOC(=O)c1c(NC(=O)COC(=O)c2ccc(NC(=O)CC#N)cc2)sc(C(=O)NC)c1C	.	-25.6%	.	13.1µM*	.	-2.8%
CCCCNC(=O)c1ccc2c(c1)ncn2C1CCCC1	-4.0%	?	65.4	.	33.7*	13.3%
CC(=O)OC1OCCOC1NC(=S)Nc1cccc(C(F)(F)F)c1 (stereo not given)	.	23.3%	66.2*	21.8%	19.4*	-0.2%
Oc1ccccc1C1NN=C(c2ccccc2)S1 (stereo not given)	-13.7%	?	56.1*	36.8%	33.2*	-5.3%
c1ccc(CCCc2nc(-c3cccnc3)no2)cc1	-17.1%	?	43.1*	4.9%	19.1*	-8.0%
Cc1cnc(CN(C)C(=O)c2cc(COc3c(F)cccc3F)on2)[nH]1	1.9%	-27.3%	-2.7	4.15µM*	-2.0	0.0%
O=C1CCC(C(=O)OCc2nnc(-c3ccccc3)o2)=NN1	.	28.6%	.	60.3%	.	-3.7%
Cc1[nH]n(C(N)=S)c(=O)c1N=Nc1cc(-c2ccc(Br)cc2)[nH]n1	.	-10.2%	57.9	9.1%	34.6*	-0.7%
C=CCOc1ccc(C(=O)Nc2ncn[nH]2)cc1	14.5%	-28.2%	7.6	42.9%	-3.1	2.5%
COc1ccc(-n2nc(C(=O)NCC(=O)N3CCCCCC3)c3ccccc3c2=O)cc1	12.3%	?	41.0	-23.9%	16.0*	-4.8%
COCC(C)n1c(C)cc(C(=O)CSc2nnc(Nc3ccccc3F)s2)c1C (stereo not given)	18.0%	0.586µM*	30.0	1.47µM*	-1.9	-9.3%
CC(=O)c1ccc(NC(=S)N2CCCCCC2)cc1	-2.5%	3.2%	66.9*	95.2%	21.2*	-0.8%
O=C(CCC(=O)c1ccccc1)NC1CCCN(Cc2ccccc2F)C1 (stereo not given)	7.9%	?	-4.6	-2.6%	-2.3	-1.6%

Source: PubChem (National Center for Advancing Translational Sciences (NCATS))
